aSyn UTR act – Activators working through SNCA 5'UTR binding (MLPCN). alpha-synuclein 5'UTR reporter, activators screen. 7.1% of 300,000 active. activity score, % (tested at 7.5 µM), hits read low; in the data active = activity score below about -60%
Starred values were filed as active, the others as inactive. Not all results are given here.

SMILES	aSyn UTR act
O=C(Nc1nnc(-c2ccc(F)cc2)s1)c1ccco1	-121*
CC(/C=N/NC(=O)c1nnn(-c2nonc2N)c1C(C)C)=C\c1ccco1	-62*
O=C(Nc1cccc(-c2ccc(N3CCOCC3)nn2)c1)c1ccc(Cl)cc1	-86*
CCN(CCn1cccn1)C(=O)c1cc(COc2cc(C)ccc2C)on1	-79*
Cc1ccc(NC(=O)CSc2nccn2Cc2ccco2)cc1	-85*
O=C(CN1CCCCC1)Nc1nc(-c2ccc(F)c(F)c2)cs1	-99*
CC(=O)NC(=S)Nc1sc2c(c1C(N)=O)CCC(C)C2 (stereo not given)	-83*
NNC(=O)c1ccc(COc2ccc3c(c2)CCC3)o1	-74*
S=C(NCCc1ccccc1)NCc1cccs1	-74*
CCN(CC)C(=O)CSc1nc2ccc(NC(=O)CSc3nccn3C)cc2s1	-65*
O=c1c(O)c(-c2ccc(O)cc2)oc2cc(O)cc(O)c12	-100*
CC(=O)Nc1ccc(-c2csc(NC(=O)C3=COCCO3)n2)cc1	-115*
CCOc1ccc(-c2nc(CCl)cs2)cc1	-70*
CC(C)Oc1ccc(C(=O)Nc2ccc([N+](=O)[O-])cc2)cc1	-211*
Cc1nc(C(C)NC(=O)c2cc(COc3ccc(C)c(C)c3)on2)c(C)s1 (stereo not given)	-82*
COc1cccc(-c2nnc(NC(=O)c3ccco3)s2)c1	-97*
CCC(=O)Nc1ccc(NC(=O)c2cccc(OC)c2)nc1	-171*
COc1cc(O)c2c(=O)cc(-c3ccccc3)oc2c1	-145*
COc1cccc(C2CC(=O)Nc3cc4c(cc32)CCC4)c1 (stereo not given)	84
O=C(NC(=S)Nc1ccc2c(c1)OCCO2)c1cccc2ccccc12	-82*
COC(=O)c1ccc(NC(=O)c2ccc3nsnc3c2)cc1	-111*
CC(C)c1ccc(NC(=S)Nc2ccc3cn[nH]c3c2)cc1	-94*
S=C(NCCc1ccccc1)NCCc1ccccc1	-215*
C/C(=N\Nc1ccc([N+](=O)[O-])cc1)c1ccc2c(c1)OCO2	-119*
COc1ccc2oc(C(=O)NC(C)(C)C)c(C)c2c1	-138*
SMILES	aSyn UTR act
c1ccc(CCNc2ccnc3cc4ccccc4cc23)cc1	117
CC(=O)Nc1ccc(-c2cc(N)n(-c3ccccc3)n2)cc1	-162*
O=C(/C=C/Nc1cccc([N+](=O)[O-])c1)c1cccs1	-279*
CN(C)c1ccc(-c2nnc(SCC3CCCO3)n2C)cc1 (stereo not given)	-89*
Cn1c(/C=C/c2ccc([N+](=O)[O-])o2)nc2ccccc2c1=O	98
CC(C)c1nc(C#N)c(NN)o1	-127*
O=C(Nc1ccc(C(F)(F)F)cc1)c1ccc2ncsc2c1	-167*
OCCN=C1CCCc2c1[nH]c1ccc(Br)cc21	62
Cn1c(N/N=C/c2c[nH]c3ccccc23)nc2ccccc21	-126*
Cn1cccc1-c1cc(C(=O)N/N=C/c2cc(Br)ccc2O)[nH]n1	71
Cc1ccc(-n2ncc3c(N4CCCC(C)C4)ncnc32)c(C)c1 (stereo not given)	-125*
O=C(Nc1ccn(-c2ccccc2)n1)c1ccc(Cl)cc1	-136*
CC(C)(C)n1ncc2c(=O)n(CC(=O)NCc3ccccc3Cl)cnc21	-90*
O=c1c2ccccc2nnn1CSc1ccccc1F	-98*
COC(=O)c1ccccc1NC(=O)c1ccc(-c2ccc(Br)cc2)o1	-106*
Cc1ccc2c(C)nc(Nc3nc(CSc4nc5ccccc5[nH]4)cc(=O)[nH]3)nc2c1	55
Cc1oc(/N=C/c2ccc3c(c2)OCO3)c(C#N)c1C	-74*
CCc1cc2c(=O)n(C(C)C(=O)OC3CCCCC3)cnc2s1 (stereo not given)	-137*
O=C(Nc1nc2cc3c(cc2s1)OCCO3)C1=COCCO1	99
COc1ccccc1NC(=O)Nc1ccc(N2CCOCC2)cc1	-134*
CC(C)n1cc(NC(=O)c2cc(-c3ccccc3)on2)cn1	-218*
Clc1ccc2c(c1)[C@H]1OCC[C@H]1[C@@H](c1ccco1)N2	-168*
CCOc1ccc(-c2csc(NC(=O)c3ccco3)n2)cc1	-126*
CCCSc1nsc(NC(=O)Nc2ccc(F)cc2F)n1	-129*
c1ccc2c(-c3cn4ccccc4n3)c[nH]c2c1	-281*
SMILES	aSyn UTR act
N#C/C(=C/c1ccc(N2CCCC2)c([N+](=O)[O-])c1)c1nc2ccccc2[nH]1	-78*
CC(Sc1nncn1C)C(=O)Nc1nnc(-c2ccccc2)s1 (stereo not given)	-83*
O=C(Nc1ccccc1Cl)c1ccccc1	-87*
CCc1cc(C(c2ccc(OC)c(OC)c2)N2CCOCC2)c(NC(=O)c2ccccc2)s1 (stereo not given)	-62*
Cc1ccc2nc(-c3cccc(NC(=O)c4ccco4)c3)[nH]c2c1	-121*
O=C(CNC(=O)c1ccccc1O)N/N=C/c1cc(Br)ccc1OC(=O)/C=C/c1ccco1	68
S=C(Nc1ccc(Cl)cc1)c1nc2ccccc2[nH]1	-79*
Cc1ccnc(NC(=O)CCNC(=O)c2ccccc2Cl)c1	-103*
COc1ccc(Nc2ncccc2C(=O)O)cc1	-77*
O=C(N/N=C/c1c[nH]c2ccc(Br)cc12)c1ccccn1	-63*
O=C(CSc1nnnn1C1CCCC1)c1ccc2c(c1)OCCO2	-102*
Fc1ccc(N2Cc3ccsc3C=N2)cc1	-64*
CCN(CC)S(=O)(=O)c1cccc(C(=O)N/N=C/c2cccc(O)c2O)c1	66
